The record followed here is PubChem BioAssay AID1159580 (chemical genetic matrix, 2015).

Each structure is given as a SMILES string. Among all 5,500 compounds or so, about 2,000 (36%) were called active. Another 18% or so got no clear call; they are omitted. Some of the results follow. Unmarked numbers belong to inactive results. No stated cut-off is given here; in the data, active means normalized growth mostly below about 0.91 (no sharp cut-off); inconclusive means no clear call, values can overlap the other calls; inactive means mostly above about 0.92.

The nature of this assay: chemical genetic growth profiling, strain panel (AID 1159580).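 Further: tested at 20 µM; growth read once vehicle control cultures reached saturation at 30 °C; 1 = growth at the plate median or of vehicle wells.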 Particulars: growth OD.
[1] abbreviates: S. cerevisiae deletion strains, locus YDR150W, strain NUM1, stronger effect = lower value.
The mark [2] stands for this setting: S. cerevisiae deletion strains, locus YGR078C, strain PAC10, stronger effect = lower value.
The mark [3] stands for this setting: S. cerevisiae deletion strains, locus YNL128W, strain TEP1, stronger effect = lower value.
The mark [4] stands for this setting: S. cerevisiae deletion strains, locus YNL322C, strain KRE1, stronger effect = lower value.
Where [5] appears, read: S. cerevisiae deletion strains, locus YPL055C, strain LGE1, stronger effect = lower value.
The mark [6] stands for this setting: S. cerevisiae deletion strains, locus YPL241C, strain CIN2, stronger effect = lower value.

On to `CCCCCCCCCCCCCC(=O)O[C@@H]1[C@@H](C)[C@@]2(O)[C@@H](C=C(CO)C[C@@]3(O)C(=O)C(C)=C[C@@H]23)C2C(C)(C)[C@@]21OC(C)=O` (some centres undefined), for which the normalized growth reads like this: (S. cerevisiae deletion strains, locus YAL040C, strain CLN3, stronger effect = lower value) 0.977; (S. cerevisiae deletion strains, locus YCL061C, strain MRC1 (second series), stronger effect = lower value) 0.992; under setting [1], 0.999; (S. cerevisiae deletion strains, locus YDR363W, strain ESC2, stronger effect = lower value) 0.999; (S. cerevisiae deletion strains, locus YER002W, strain NOP16, stronger effect = lower value) 0.985; under setting [2], 0.972. Moreover, the normalized growth by setting is: under setting [3], 1.01; (S. cerevisiae deletion strains, locus YNL175C, strain NOP13, stronger effect = lower value) 1.01; (S. cerevisiae deletion strains, locus YNL197C, strain WHI3, stronger effect = lower value) 1.02; (S. cerevisiae deletion strains, locus YNL224C, strain SQS1, stronger effect = lower value) 1.01; under setting [4], 1; (S. cerevisiae deletion strains, locus YOR083W, strain WHI5 (second series), stronger effect = lower value) 1.01. For the same compound, the normalized growth was 1.06 under setting [5] and 0.997 under setting [6].

Regarding `Clc1cccc(NC2=NCCS2)c1Cl`, the normalized growth is 0.995 (S. cerevisiae deletion strains, locus YAL013W, strain DEP1, stronger effect = lower value); 1 (S. cerevisiae deletion strains, locus YBR229C, strain ROT2, stronger effect = lower value); 1.03 (S. cerevisiae deletion strains, locus YDL101C, strain DUN1, stronger effect = lower value); 0.984 under setting [1]; 0.974 (S. cerevisiae deletion strains, locus YEL061C, strain CIN8, stronger effect = lower value); 1 under setting [2]. Further, the normalized growth is 0.698 (S. cerevisiae deletion strains, locus YHR030C, strain SLT2, stronger effect = lower value); 1.02 (S. cerevisiae deletion strains, locus YHR087W, strain rtc3, stronger effect = lower value); 1 (S. cerevisiae deletion strains, locus YJL187C, strain SWE1, stronger effect = lower value); 1.01 (S. cerevisiae deletion strains, locus YJR043C, strain POL32, stronger effect = lower value); 1.02 (S. cerevisiae deletion strains, locus YJR075W, strain HOC1, stronger effect = lower value); 0.996 (S. cerevisiae deletion strains, locus YKL190W, strain CNB1, stronger effect = lower value). Moreover, the normalized growth reads like this: (S. cerevisiae deletion strains, locus YLR039C, strain RIC1, stronger effect = lower value) 0.721 (active); (S. cerevisiae deletion strains, locus YLR058C, strain SHM2 (second series), stronger effect = lower value) 1; (S. cerevisiae deletion strains, locus YLR085C, strain ARP6, stronger effect = lower value) 0.931; (S. cerevisiae deletion strains, locus YLR262C, strain YPT6, stronger effect = lower value) 0.817; (S. cerevisiae deletion strains, locus YML094W, strain GIM5, stronger effect = lower value) 1.03; (S. cerevisiae deletion strains, locus YMR219W, strain ESC1, stronger effect = lower value) 1.01. The normalized growth is 0.969 (S. cerevisiae deletion strains, locus YMR263W, strain SAP30, stronger effect = lower value); 0.776 (S. cerevisiae deletion strains, locus YMR307W, strain GAS1, stronger effect = lower value); 1.02 under setting [3]; 1 (S. cerevisiae deletion strains, locus YNL153C, strain GIM3, stronger effect = lower value); 0.946 (S. cerevisiae deletion strains, locus YNL298W, strain CLA4 (second series), stronger effect = lower value); 0.994 under setting [4]. The normalized growth reads like this: (S. cerevisiae deletion strains, locus YNR030W, strain Alg12, stronger effect = lower value) 0.971; (S. cerevisiae deletion strains, locus YOL006C, strain TOP1, stronger effect = lower value) 0.722 (active); under setting [5], 0.953; under setting [6], 1.05; (S. cerevisiae deletion strains, locus YPR135W, strain CTF4, stronger effect = lower value) 0.928; (S. cerevisiae strains, strain wild type, stronger effect = lower value) 0.983.
